Reference: PubChem BioAssay AID2551 (National Center for Advancing Translational Sciences (NCATS), 2010)
Among all 310,000 compounds or so, about 17,000 (5.5%) were called active. Not shown: some 11% with an inconclusive outcome. Calls come from the whole dose curve; as a rule, active = well fitted inhibition curve with a large enough effect; inconclusive = small, poorly fitted or top-dose-only effect, or effect the other way; inactive = no such curve, though single readings can be large or run the other way. Many of the other results were omitted from the sample, so actives are more common in it than they were.

Target: Nuclear receptor ROR-gamma (Mus musculus) (UniProt P51450)
Assay: qHTS for inhibitors of ROR gamma transcriptional activity; note: nearly all actives have a fitted effect of over 60% in size
Conditions: Drosophila S2 Gal4-RORgamma UAS-luciferase reporter, 20 h; series mostly up to 53.6 µM; activity change, negative = inhibition: at the top concentration
Excerpt: NIH Molecular Libraries Probe Production Network [MLPCN] NIH Chemical Genomics Center [NCGC] MLPCN Grant: R03 DA026211-01 Assay Provider: Dan Littman, New York University Assay Overview: The retinoic acid-related orphan receptor (ROR) gamma is a transcription factor that has a central role in the differentiation of Th17 cells, a subset of T helper cells that secrete the inflammatory cytokines IL-17, IL-17F, and IL-22. Th17 cells have been implicated in graft versus host disease, autoimmune disease and asthma. ROR gamma is induced in naive T helper cells in the presence of TGF-beta combined with IL-6, IL-21, or IL-23, and thereafter directs the expression of the Th17 lineage cytokines. To study the mechanism of action of ROR gamma, an insect cell-based assay was screened. This Drosophila Schneider cell line was stably transfected with two vectors: a gene expressing a fusion of the Gal4 DNA binding domain and ROR gamma transactivation domain under the control of the metallothionine promoter and a Photinus luciferase reporter regulated by the Gal4 binding site enhancer, UAS. […] Small molecule inhibitors of ROR gamma activity are detected by a decrease in luciferase reporter activity.
Assay Protocol Summary: For screening, 600 cells in 4 uL/well were dispensed into white solid 1536-well plates (Grenier) using a solenoid-based dispenser. Following transfer of 23 nL compound or DMSO vehicle by a pin tool, the plates were incubated 1 hr at ambient temperature, and 1 uL/well copper sulfate (700 uM final concentration) was added. The plates were centrifuged 15 s at 1000 RPM and incubated 20 hr at ambient temperature. After addition of 1.5 uL Photinus luciferase detection reagent, the plates were incubated 10 min at ambient temperature and then read by an ViewLux (Perkin Elmer) to detect luminescence. Keywords: NIH Roadmap, MLPCN, MLI, MLSMR, qHTS, NCGC, qHTS, nuclear hormone receptor, retinoic acid-related orphan receptor, ROR gamma
% is set by controls: 0 for no effect and ±100 for the full control effect; potency is the fitted concentration of half-maximal effect.

Chain of Nuclear receptor ROR-gamma (Mus musculus) (P51450 whole entry, looked up): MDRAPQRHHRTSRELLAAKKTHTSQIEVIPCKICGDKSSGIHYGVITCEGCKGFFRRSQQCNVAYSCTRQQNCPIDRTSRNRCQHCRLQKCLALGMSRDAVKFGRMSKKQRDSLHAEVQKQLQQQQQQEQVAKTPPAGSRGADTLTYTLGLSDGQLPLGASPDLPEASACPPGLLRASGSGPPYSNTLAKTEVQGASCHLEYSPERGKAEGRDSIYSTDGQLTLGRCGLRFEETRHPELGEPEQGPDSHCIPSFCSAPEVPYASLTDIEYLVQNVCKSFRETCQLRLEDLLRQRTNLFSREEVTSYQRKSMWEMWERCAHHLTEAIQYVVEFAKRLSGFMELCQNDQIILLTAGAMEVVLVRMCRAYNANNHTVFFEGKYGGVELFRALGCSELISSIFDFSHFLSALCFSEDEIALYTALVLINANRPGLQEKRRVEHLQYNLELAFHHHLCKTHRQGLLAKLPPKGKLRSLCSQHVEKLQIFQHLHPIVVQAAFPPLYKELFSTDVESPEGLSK

Activity change, negative = inhibition, inactive:
Cc1[nH]c(C)c(S(=O)(=O)N2CCN(c3cccc(C(F)(F)F)c3)CC2)c1C(=O)N1CCCCC1 -4.17%, Cc1csc(NC(=O)Nc2ccccc2[N+](=O)[O-])n1 -4.77%, c1cncc(-c2nc(N3CCNCC3)c3ccccc3n2)c1 14.8%, Cc1cccc(NC(=O)Nc2ccc(OCc3ccccc3)cc2)n1 13.7%, COc1ccccc1CNS(=O)(=O)c1c(C)[nH]c(C)c1C(=O)N1CCCCC1 -9.37%, COC(=O)Cn1c2ccc(C)cc2c2nc(C)sc21 3.75%, CC(=O)c1ccc(S(=O)(=O)N(C)CCCC(=O)N(C)Cc2ccccc2F)cc1 28.3%, CC(C)CNC(=O)C(=O)NCc1ccccc1 -0.503%, O=C(Cn1ccc2cc(S(=O)(=O)N3CCCC3)ccc21)NCc1ccccc1 4.66%, O=C(Nc1ccc(C(=O)O)cc1)/C(=C\c1ccccc1)NC(=O)c1ccc(Br)cc1 9.49%, COc1ccc(OCC(=O)NCCS(=O)(=O)N2CCN(c3ccc(F)cc3)CC2)cc1 2.8%, CCCNC(=O)C(=O)Nc1cc2c3c(c1)CCC(=O)N3CCC2 -25.3%, Cc1ccc(NC(=O)c2ccn(C(=O)Nc3ccccc3)n2)c(C)c1 4.67%, CCOc1ccc(Nc2nc(Cc3nnc(SCC(=O)NC4CCCC4)n3C)cs2)cc1 -27%, Cc1ccc(NC(=O)CSc2nn3c(=O)c(C)nnc3s2)cc1Cl -10.1%, Cc1ccc(NC(=O)N2CCC(O)(c3cccnc3)CC2)cc1 15.3%, NC(=O)N1CCc2ccccc21 1.35%, Cc1nccn1CC(=O)N/N=C/c1ccc(O)c(O)c1 -18%, Cc1cc2c(cc1S(=O)(=O)NCc1ccc(Cl)cc1)OCC(=O)N2 6.35%, Cc1ccccc1NC(=O)N1CCCC1C(=O)NCc1ccccc1 (configuration not stated) 24.5%, COc1ccc(-c2oc3ncnc(NCCCO)c3c2-c2ccc(OC)cc2)cc1 22.4%, O=C(NCc1ccccc1)c1onc(CSc2nc3ccccc3[nH]2)c1C(=O)NCc1ccccc1 7.32%, COC(=O)c1c(NC(=O)C2CC(C)=C(C)CC2C(=O)O)sc2c1CCCCC2 (configuration not stated) 36.4%, COc1ccccc1C(=O)NC(=S)NC12CC3CC(CC(C3)C1)C2 -11%, CC(=O)N(C)c1ccc(NC(=O)Nc2cccc3ccccc23)cc1 -22.6%, Nc1nonc1-n1nnc(C(=O)N/N=C/C2CCCCC2)c1-c1ccccc1 -30.9%, Cc1c(C)c(C)c(S(=O)(=O)NCCc2ccccn2)c(C)c1C -20.7%, CN(c1ccccc1)S(=O)(=O)c1cc(C(=O)OCC(=O)N2CCN(C(=O)c3ccco3)CC2)ccc1Cl 11.3%, COc1ccc(-c2cc(C(=O)NCCCN3CCOCC3)no2)cc1 -20.5%, CC(=O)Oc1ccc(-c2cccc(C(=O)N3CCCCC3)c2)cc1 25.1%, CCOc1ccc2[nH]c(=O)c(CN(CCCO)S(=O)(=O)c3ccc(F)cc3)cc2c1 12.8%, O=C(Nc1cc2ccccc2oc1=O)C1CCCCC1 14.7%, COc1cccc(C(=O)Nc2ccc(NC(=O)c3ccco3)cn2)c1 25.9%, CN(C)S(=O)(=O)c1cc(NC(=O)CN2C(=O)NC3(CCCc4ccccc43)C2=O)ccc1Cl (configuration not stated) 36.9%, COc1ccc2oc(C(=O)NCc3ccco3)c(C)c2c1 3.55%, CC(C)(C)c1ccc(C(=O)N2CCC(C(=O)N3CCCCC3)CC2)cc1 17.5%, O=C(O)c1ccc2c(c1)C(=O)N(c1ccc(/C=C/C(=O)c3ccccc3)cc1)C2=O -43.4%, Cc1cc(C(=O)N/N=C/c2ccccc2[N+](=O)[O-])c(C)o1 14.4%, Cc1ccc(OCCOc2cccc(/C=N/NC(N)=O)c2)cc1 -0.897%, CCOC(=O)CNc1nc(Cl)nc(Nc2ccccc2)n1 -7.07%, COc1ccc(/C=N/NC(=O)c2ccc(Cl)cc2)cc1COC(C)=O 1.99%, CC(=O)NCC(=O)NC1CCCc2c1cnn2-c1ccccc1F (configuration not stated) 11.1%, O=C(O)c1ccc(/C=N/NC(=S)NCc2ccccc2)cc1 -12%, CNS(=O)(=O)c1cccc(C(=O)NC2CCCc3ccccc32)c1 (configuration not stated) -15.4%, CC(C)=CCCC(C)CN1CCC(n2nccc2NC(=O)c2ccccc2)CC1 (configuration not stated) -1.04%, NS(=O)(=O)c1ccc(CCNC(=S)Nc2ccc(S(N)(=O)=O)cc2)cc1 -1.74%, Cc1ccc(NS(=O)(=O)c2ccc(-c3coc(C)n3)cc2)c(C)c1 22.6%, COc1cc(C2C(C(=O)c3ccco3)=C(O)C(=O)N2c2cc(C)on2)ccc1OCc1ccccc1 (configuration not stated) 2.05%, COc1cccc(-c2nc3n(n2)C(c2ccccc2Cl)C(C(N)=O)=C(C)N3)c1 (configuration not stated) 10.2%, O=C(Nc1cccc(Cl)c1)Nc1nnc(-c2ccccc2)o1 -9.93%, O=C(Oc1ccc(-c2nc(-c3ccccn3)no2)cc1)c1ccccc1 1.49%, CN(CC1CCCO1)S(=O)(=O)c1ccc(C(=O)Nc2ccc([N+](=O)[O-])cc2)cc1 (configuration not stated) 13.7%, COc1cc(C(=S)NCc2ccccc2)cc(Br)c1O 15.3%, COc1ccc(C(=O)c2c(C)c(CCC#N)n3ccccc23)c(OC)c1 3.97%, COc1ccccc1N1CCC(N2CCN(CC(C)(C)C)C(CCO)C2)CC1 (configuration not stated) 0.126%, CC(=O)N1CCCc2cc(S(=O)(=O)N3CCCC(C(=O)NCc4ccc(Cl)cc4)C3)ccc21 (configuration not stated) 9.44%, C/C(=N\Nc1nncc2ccccc12)c1ccc(Cl)c([N+](=O)[O-])c1 -15.3%, CCOC(=O)c1cc(S(=O)(=O)NCCc2ccc(OC)c(OC)c2)cn1C 1.39%, COc1cccc(/C=C2\C=C(c3ccc(C)cc3)OC2=O)c1OC(C)=O -1.83%, Cc1ccc(-c2noc(C3CCCN(C(=O)c4cccc(Cl)c4)C3)n2)o1 (configuration not stated) -1.35%, COC(=O)C1=C(O)/C(=C/c2ccc(OCC(=O)Nc3ccccc3)cc2)N=C1C 1.63%, CCC(=O)Nc1nnc(S(=O)(=O)N(CC(C)C)c2ccccc2)s1 -21.1%, Cc1ccc(C(=O)N(CC(=O)NC2CCCC2)c2ccc(F)cc2)s1 -5.56%, CCOC(=O)c1c(C)[nH]c(C)c1S(=O)(=O)N(C)CC(=O)Nc1ccccc1C 6.38%, COc1ccc(/C=N/OCc2ccccc2C#N)c(OC)c1 15.5%, O=C(CCCc1ccccc1)NCc1ccccc1 16.2%, Cc1ccc(/C=N/NC(=O)Cn2ccc(C(F)(F)F)n2)o1 0.733%, CCOC(=O)c1csc(CCNC(=O)c2oc3c(Cl)cc(C)cc3c2C)n1 13.3%, CCC(=O)Nc1ccc(C(=O)NNC(=O)c2ccc(Cl)cc2)cc1 10%, C=CCN1CN(S(=O)(=O)c2ccc(OC)cc2)c2nc3ccccc3nc21 14.6%, O=C(NC1CCCCC1)c1ccc2c(=O)n(CC3CCCO3)c(=O)[nH]c2c1 (configuration not stated) -16.1%, COc1ccc(NC(=O)Cn2ncn3c(cc4ccccc43)c2=O)c(OC)c1OC 5.63%, COc1ccccc1OCCn1c(SCC(N)=O)nc2ccccc21 17.5%, O=C(/C=C\NCC(=O)c1ccccc1)c1ccccc1 2.82%, CCCCn1c(SCC(=O)N2CCOCC2)nc2c1c(=O)n(C)c(=O)n2C 8.39%, CCc1ccc(OCC(=O)NCC(c2ccc(Cl)cc2)N2CCCCC2)cc1 (configuration not stated) 0%, COc1cccc(NC(=O)CN(C)C(=O)Cc2ccc(Cl)cc2Cl)c1 3.05%, [2H]C(CCOS(N)(=O)=O)c1ccccc1 (configuration not stated) -1.7%, CC(CNC(=O)c1ccc(Br)o1)NC(=O)c1ccc(Br)o1 (configuration not stated) -15%, O=C(Cc1cc(=O)[nH][nH]1)N/N=C/c1ccccc1[N+](=O)[O-] 7.28%, COc1ccc(CNS(=O)(=O)c2cc(-c3cc(C)no3)ccc2C(C)C)cc1 31.8%, COCCN(CC(=O)Nc1ccccc1C)S(=O)(=O)c1ccc(S(=O)(=O)N2CCCC2)cc1 -8.45%, NC(=O)c1c(NC(=O)c2ccccc2)sc2c1CCCC2 -16.4%

Potency, active:
Cc1ccc(NC(=S)Nc2ccc(F)cc2)cc1 11.2 µM, CCOc1ccc(C(=O)NC(=S)Nc2ccc(N3CCOCC3)c(Cl)c2)cc1[N+](=O)[O-] 3.16 µM, CCN(CC(=O)Nc1ccc(Cl)c(S(=O)(=O)N(C)C)c1)Cc1nc2ccccc2c(=O)[nH]1 12.6 µM, CCN1CCN(c2cc3nc(C)n(Cc4ccccc4)c(=O)c3cc2NC(=O)c2ccccc2F)CC1 11.2 µM, CCn1ccnc1CN1CCCC(C(=O)c2ccc3c4c(cccc24)CC3)C1 (configuration not stated) 1.26 µM, CC1=CC(C)(C)NC(=S)N1c1ccccc1 3.16 µM, CCOc1ccccc1N1C(=O)CC(Sc2nccc(C)n2)C1=O (configuration not stated) 25.1 µM, Cc1nnnn1/C(=C\c1ccccc1)C(=O)OCC(=O)N1CC2(C)CC1CC(C)(C)C2 (configuration not stated) 5.01 µM, C=CCC1(C#N)C(=S)NC(C)=C(C(=O)OCC)C1c1ccccc1 (configuration not stated) 10 µM, C=CCNC(=S)NNC(=O)c1ccc(Br)o1 2 µM, O=C1N/C(=N\N=C\c2ccco2)SC1Cc1ccc(F)cc1 (configuration not stated) 1 µM, Cc1[nH]nc(-c2ccc(OCc3cnn(-c4ccccc4)c3)cc2O)c1Oc1ccc(Cl)cc1 2.24 µM, COc1ccc(-c2csc3nc(-c4ccccc4F)oc(=O)c23)cc1OC 11.2 µM, CSCc1nnc(NC(=O)c2ccc(S(=O)(=O)N3CCCCC3C)cc2)o1 (configuration not stated) 1 µM, C=CCNC(=S)NNC(=O)COc1c(Cl)cc(Cl)cc1Cl 1.26 µM, COc1ccc(Nc2cc(C)nc(-n3nc(C)cc3C)n2)cc1 0.501 µM, COCCCNC(=S)NCCNc1nc2cc(C)c(C)cc2cc1C#N 15.8 µM, C/C(CC(C)C)=N\Oc1nc(C)cc(C)n1 6.31 µM, Cc1cc(C)cc(NC(=S)NCCc2c[nH]c3ccccc23)c1 7.08 µM
